# Assay results taken from PubChem BioAssay.
# A number with no mark means an inactive call. Calls of active or inactive are those of the source. Unless noted, no stated cut-off is given here; in the data, active means inhibition above about 42%; inactive means the rest.
# Key:
# [1] = StAR promoter reporter inhibitors, counter-screen for LRH-1 inverse agonist project, cell-based, luminescence, high throughput (AID 651611; in the data active means inhibition above about 28%); conditions: StAR promoter luciferase reporter counterscreen, at 3.6 µM, hits give high values
# [2] = target: Nuclear receptor subfamily 5 group A member 2 (Homo sapiens) (UniProt O00482); assay: LRH-1 (NR5A2) inverse agonists, retest, confirmation, cell-based, luminescence (AID 651613); conditions: cell-based LRH-1 luciferase reporter, inverse agonism; at 3.6 µM; hits give high values;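 further: HEK293T cells co-transfected with LRH-1 and StAR promoter luciferase reporter; 0% = vehicle wells and 100% = parental cells lacking receptor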
# [3] = target: Steroidogenic factor 1 (Homo sapiens) (UniProt Q13285); assay: SF1 (NR5A1) inverse agonists, counter-screen for LRH-1 inverse agonist project, cell-based, luminescence, high throughput (AID 651614; in the data active means inhibition above about 44%;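 further: cells cotransfected with StAR promoter reporter and SF1 expression vector; 0% = vehicle on cells with receptor and 100% = vehicle on cells lacking receptor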); conditions: cell-based SF1 luciferase reporter, at 3.6 µM, hits give high values
# [4] = VP16 transactivation reporter inhibitors, counter-screen for LRH-1 inverse agonist project, cell-based, luminescence, high throughput (AID 651615; in the data active means inhibition above about 33%); conditions: Gal4-VP16 luciferase reporter cells, at 3.6 µM, hits give high values
# Chain of Nuclear receptor subfamily 5 group A member 2 (Homo sapiens) (O00482 whole entry, looked up): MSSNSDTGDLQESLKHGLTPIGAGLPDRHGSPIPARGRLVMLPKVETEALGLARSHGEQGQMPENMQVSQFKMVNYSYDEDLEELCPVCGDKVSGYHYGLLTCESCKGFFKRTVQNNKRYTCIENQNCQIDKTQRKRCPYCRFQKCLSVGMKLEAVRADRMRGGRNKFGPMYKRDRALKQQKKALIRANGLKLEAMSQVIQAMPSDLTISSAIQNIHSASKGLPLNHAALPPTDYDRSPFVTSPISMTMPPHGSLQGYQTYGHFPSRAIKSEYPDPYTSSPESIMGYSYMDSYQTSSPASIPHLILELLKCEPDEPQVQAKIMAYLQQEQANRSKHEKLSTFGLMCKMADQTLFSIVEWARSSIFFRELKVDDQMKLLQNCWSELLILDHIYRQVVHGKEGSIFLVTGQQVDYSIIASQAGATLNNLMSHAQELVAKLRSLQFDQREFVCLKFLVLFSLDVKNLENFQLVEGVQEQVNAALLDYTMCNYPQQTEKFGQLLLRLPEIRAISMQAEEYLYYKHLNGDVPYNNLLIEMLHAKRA
# Chain of Steroidogenic factor 1 (Homo sapiens) (Q13285 whole entry, looked up, the tested form may be a part): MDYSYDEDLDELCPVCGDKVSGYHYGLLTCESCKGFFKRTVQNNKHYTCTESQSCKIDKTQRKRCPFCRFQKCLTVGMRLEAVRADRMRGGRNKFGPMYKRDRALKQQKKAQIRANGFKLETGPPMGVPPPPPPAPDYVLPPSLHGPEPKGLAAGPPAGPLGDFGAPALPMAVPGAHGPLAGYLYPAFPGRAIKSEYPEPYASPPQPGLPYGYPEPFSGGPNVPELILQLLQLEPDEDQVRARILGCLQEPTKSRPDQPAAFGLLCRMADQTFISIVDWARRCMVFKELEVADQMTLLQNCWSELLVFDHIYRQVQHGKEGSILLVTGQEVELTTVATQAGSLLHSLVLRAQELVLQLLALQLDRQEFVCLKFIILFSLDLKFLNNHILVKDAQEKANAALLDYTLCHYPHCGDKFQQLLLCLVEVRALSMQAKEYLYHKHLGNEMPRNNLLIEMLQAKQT
SMILES,inhibition [1],inhibition [2],inhibition [3],inhibition [4]
Cc1cc2oc(=O)cc(-c3ccccc3)c2c(C)c1-c1ccc(N(C)C)cc1,0.45%,52% (active),51.3% (active),12.6%
Cc1ccc(NC(=O)CSc2nc3ncc(Br)cc3[nH]2)cc1C,10.7%,54.5% (active),54.1% (active),1.21%
CCOC(=O)c1c2c(n(Cc3ccccc3)c1C)C(=O)C(=O)c1ccccc1-2,48.7% (active),60.6% (active),71.6% (active),54.6% (active)
c1ccc(-c2nc(NCC3CCCO3)c3oc4ccccc4c3n2)cc1 (stereo not drawn),-0.47%,38.2%,39.8%,-17.1%
CCOC(=O)c1cc(C#N)c(N2CCCCC2)nc1-c1ccccc1,8.89%,53.8% (active),40.6%,-5.07%
C=CC[n+]1c(-c2ccc(Cl)cc2Cl)csc1Nc1c(C)n(C)n(-c2ccccc2)c1=O,10.3%,58.7% (active),61% (active),27.5%
COc1ccc(CCNC(=O)COC(=O)Cc2ccccc2[N+](=O)[O-])cc1,8.86%,65.5% (active),61.4% (active),-6.51%
COC(=O)c1cc2c(-c3ccccc3)cc3ccccn3c-2c1C(=O)OC,11.5%,62.3% (active),54.5% (active),0.7%
CC(C)n1c(SCC(=O)Nc2ccc(N3CCOCC3)cc2)nnc1-c1ccco1,4.53%,55.5% (active),45.7% (active),-2.66%
CC(C)NC(=O)CN1CCN(C(=O)CCl)CC1,1.19%,52.8% (active),27.2%,7.31%
COc1ccc(CC(N)c2csc(Nc3ncccn3)n2)cc1 (stereo not drawn),49.2% (active),26.2%,33.1%,15.5%
CCc1cc(=O)oc2c(C)c(OCC(=O)NC3CC(C)(C)NC(C)(C)C3)ccc12,4.17%,56.7% (active),56.1% (active),3.79%
CC(=O)N1CCc2c(sc(NC(=O)Cc3ccccc3)c2C#N)C1,18.4%,64% (active),57.4% (active),-30.8%
COC(=O)c1cc2occc2n1CC(=O)Nc1ccc(C)cc1C,13.8%,66.8% (active),51.6% (active),1.15%
O=C(NNc1ccc([N+](=O)[O-])cc1[N+](=O)[O-])c1ccco1,12.4%,57.6% (active),60% (active),3.35%
O=C(CSc1nc2ccccc2c(=O)n1-c1ccc(F)cc1)Nc1ccc(N2CCOCC2)cc1,2.2%,29.5%,25.7%,6.2%
CC(NC(=O)c1ccc([N+](=O)[O-])o1)C1CC2CCC1C2 (stereo not drawn),3.5%,49.1% (active),44.2% (active),10.8%
CCOc1ccc(NC(=O)CSc2nncc(=O)n2N)cc1,12.1%,64.5% (active),43.6% (active),-9.32%
CNc1c2cccc(C)c2nc2c(C(=O)NCCN(C)C)cccc12,80.3% (active),109% (active),98% (active),74.7% (active)
COc1ccc(NC(=O)COc2ccc(N(C)S(=O)(=O)c3ccc(Cl)cc3)cc2)cc1OC,18.5%,67.1% (active),51.7% (active),51.1% (active)
COc1ccc(-c2nc(C(N)=O)c3[nH]c(=O)n(-c4cccc(Cl)c4)c3n2)cc1OC,20.8%,57.3% (active),56.5% (active),-5.48%
COc1ccc(NC(=O)Cn2c(C)cc(=O)c3ccccc32)cc1,0.15%,64.9% (active),53.2% (active),35.1% (active)
Cc1cc(C(=O)CSc2nnnn2C)c(C)n1CCc1ccc(F)cc1,5.26%,49.4% (active),48% (active),-3.7%
Cn1cc(Cl)c(C(=O)OCC(=O)Nc2ccc(S(N)(=O)=O)cc2)n1,10.9%,55.2% (active),50.4% (active),-12.4%
CC(=O)Nc1ccc(NC(=O)COC(=O)Cc2c[nH]c3ccccc23)cc1,18.8%,67.4% (active),53.8% (active),-15.3%
Cc1nn(Cc2ccc(Cl)cc2)c(C)c1NC(=O)c1cc(C(C)C)on1,16.2%,44.9% (active),64.8% (active),16%

SMILES,inhibition [1],inhibition [2],inhibition [3],inhibition [4]
CSc1ccc(CNc2cccc3ccccc23)cc1,3.79%,35.3%,24.7%,-39.8%
O=C(Nc1ccc([N+](=O)[O-])cc1)c1cccc([N+](=O)[O-])c1,8.52%,65.6% (active),64.5% (active),-15.3%
O=C(CSc1nnc(CNC(=O)c2c(F)cccc2F)o1)Nc1ccc2c(c1)OCCO2,9.56%,44.6% (active),54.6% (active),-8.58%
CC(=O)N(/N=C/c1ccc([N+](=O)[O-])o1)c1nc2ccccc2c(=O)n1-c1ccccc1,19.4%,69% (active),55.2% (active),2.37%
CCOC(=O)c1cc2sccc2n1CC(=O)Nc1ccc2c(c1)OCCO2,7.97%,55.1% (active),52.2% (active),-2.96%
COc1ccc(-c2c(-c3ccccc3)c(C(=O)C(=O)NCCCN(C)C)n3ccc4cc(OC)c(OC)cc4c23)cc1OC,20.4%,40.9%,32.1%,2.99%
COCCNc1ccc([N+](=O)[O-])cc1C(=O)NC1CCCc2ccccc21 (stereo not drawn),4.6%,54.7% (active),53.5% (active),12.8%
CN(C)c1ccc(C=c2c3ccccc3n3c2cc(-c2ccc(Cl)cc2)[n+]3C)cc1,5.51%,102% (active),69% (active),86.3% (active)
CCNc1cc(N2CCCC2)ccc1[N+](=O)[O-],10.6%,40.2%,44% (active),-8.79%
ClCc1ncc(-c2ccc(Cl)cc2)o1,15.7%,70% (active),62.7% (active),-28.8%
CS(=O)(=O)c1ccc2nc(NC(=O)C3CC(=O)N(c4ccccc4)C3)sc2c1 (stereo not drawn),29.6% (active),60.4% (active),55.9% (active),11.3%
O=C(CN1C(=O)NC2(CCOc3ccccc32)C1=O)Nc1cccc([N+](=O)[O-])c1 (stereo not drawn),13.7%,58.6% (active),53.6% (active),-15.2%
CC(=O)N1CCc2c(sc(NC(=O)c3ccc([N+](=O)[O-])o3)c2C(N)=O)C1,19.9%,65.2% (active),65.3% (active),-14.1%
COc1cc(-c2cnc3c(NC=O)cc(-c4ccccc4Cl)cn23)cc(OC)c1OC,64.9% (active),45.6% (active),62.6% (active),-21.3%
COc1ccc(CCNC(=O)c2cc(-c3ccco3)on2)cc1OC,-181%,43.8% (active),50.5% (active),-5.34%
C#Cc1cc(N2CCN(C(=O)c3ccoc3)CC2)n2nc(-c3cccc(Cl)c3)cc2n1,49% (active),55.6% (active),62.4% (active),23.7%
Nc1c2ccccc2nc2ccccc12,14.7%,106% (active),52.1% (active),90.4% (active)
COc1cc(-c2cnc3c(NC=O)cc(-c4cccc(NC(C)=O)c4)cn23)cc(OC)c1OC,62.9% (active),74.9% (active),71.5% (active),-23.8%
O=C(c1ccc(Oc2ccc([N+](=O)[O-])cc2Cl)cc1)N1CCCC1,6.61%,46.2% (active),58.9% (active),4.32%
CCN1CCN(c2ccc(S(=O)(=O)N3CCCCC3)cc2NC(=O)/C=C/c2ccc([N+](=O)[O-])cc2)CC1,0.06%,61.8% (active),49.4% (active),3.5%
O=[N+]([O-])c1ccc(Sc2nnnn2-c2ccccc2)c(Cl)c1,5.41%,25.6%,37.7%,-13%
Cc1nnc(SCC(=O)Nc2ccc(N3CCN(S(C)(=O)=O)CC3)cc2)o1,-2.52%,50.8% (active),50.2% (active),-9.83%
O=C(COC(=O)Cc1ccccc1[N+](=O)[O-])NCc1ccc(Cl)cc1,11.3%,37.2%,34.4%,-5.74%
CCCc1cc(=O)oc2cc(OCC(=O)NCCc3ccc(S(N)(=O)=O)cc3)ccc12,9.29%,50.9% (active),51.1% (active),4.44%
O=C(c1ccc(Oc2ccc(Cl)cc2)c([N+](=O)[O-])c1)N1CCCC1,-14.7%,33.5%,38%,-0.01%
COc1ccc(CNC(=O)O[C@@H]2C[C@H]3C(=O)N(c4ccccc4)C(=O)[C@H]3[C@@]3(CN(S(=O)(=O)c4ccc(C)cc4)C[C@H]3C)[C@@H]2O)cc1OC,9.47%,18.4%,13.8%,8.56%
